Cruzain noTriton – qHTS Assay for Promiscuous and Specific Inhibitors of Cruzain (without detergent); Potency, µM, actives largely listed as inhibitors; hit rate 2.3% among 200,000; AID 1476, 2009; Cruzipain (Trypanosoma cruzi), P25779; purified cruzain, Z-FR-AMC fluorescence, no detergent; further: nearly all actives have a fitted effect of over 40% in size
Target sequence (P25779 123-467 limits assumed): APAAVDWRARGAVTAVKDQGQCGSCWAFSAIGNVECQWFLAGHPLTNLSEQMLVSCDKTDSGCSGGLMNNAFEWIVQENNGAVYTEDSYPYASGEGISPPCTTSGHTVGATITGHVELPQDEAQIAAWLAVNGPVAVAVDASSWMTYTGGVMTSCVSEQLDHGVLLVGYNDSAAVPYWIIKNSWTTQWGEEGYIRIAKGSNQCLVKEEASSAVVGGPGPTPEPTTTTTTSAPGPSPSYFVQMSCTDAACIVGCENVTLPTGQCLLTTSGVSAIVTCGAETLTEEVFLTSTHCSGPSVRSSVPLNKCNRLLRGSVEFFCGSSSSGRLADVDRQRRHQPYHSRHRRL
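Purified cruzain at 1.5 nM, pre-incubated 15 min with compound at room temperature in 100 mM sodium acetate pH 5.5, 5 mM DTT, 0.00005% Triton X-100. Reaction started with 2 uM Z-FR-AMC; AMC fluorescence increase over 60 s gives rate.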
Cruzain Triton – qHTS Assay for Promiscuous and Specific Inhibitors of Cruzain (with detergent); Cruzipain (Trypanosoma cruzi), P25779; purified cruzain, Z-FR-AMC fluorescence, 0.01% Triton; Potency, µM, actives largely listed as inhibitors; hit rate 0.43% among 200,000; AID 1478, 2009; further: nearly all actives have a fitted effect of over 40% in size
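15 min RT preincubation of 1.5 nM cruzain with compound, then 2 uM Z-FR-AMC added; kinetic AMC fluorescence, 60 s delta. Triton X-100 0.01%, pH 5.5.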
Large screens that a line does not name were inactive. In the library only some 2.6% were active in any assay of this set; here they are far more common. The call rests on the fitted dose curve; in most records, active means well fitted curve in the direction sought with a large enough effect; inconclusive means small, poorly fitted or top-dose-only effect, or another doubt; inactive means no such curve, though single readings can be large; an effect the other way counts as inactive or inconclusive.

COc1ccc(Cn2nnnc2C(c2cccs2)N2CCN(c3ccc([N+](=O)[O-])cc3)CC2)cc1 (configuration not stated)	Cruzain noTriton 31.6µM
CCc1cccc(C)c1NC(=O)C1CCN(S(=O)(=O)Cc2ccccc2)CC1	none
CCSc1nc2c([nH]c3ccccc32)c(=O)n1-c1cccc(OC)c1	none
O=C1c2[nH]nc(-c3ccc(Br)cc3)c2C(c2cccc(O)c2)N1c1ccc(Cl)cc1 (configuration not stated)	Cruzain noTriton inconclusive
O=C(Nc1ccccc1)c1cn(-c2ccccc2)nc1-c1ccccc1	none
O=C(N=Nc1c(O)n(Cc2ccccc2)c2ccccc12)c1ccc(O)cc1	Cruzain noTriton inconclusive
O=C(/C=C/c1cccs1)Nc1ccc(N2CCOCC2)c(S(=O)(=O)Nc2cc(Cl)ccc2Cl)c1	Cruzain noTriton 5.01µM
CCOc1cc(NC(=S)Nc2ccccc2)c(OCC)cc1NC(=O)c1ccc(OC)cc1	Cruzain noTriton 16µM
COc1ccccc1[C@@H]1C(c2cccc(C)c2)=NN(c2ccccc2)[C@H]1C(=O)N1CCOC1=O	Cruzain noTriton 16µM
Cc1ccc(/C=C2\SC(=S)N(Cc3ccccc3)C2=O)o1	Cruzain noTriton inconclusive
CC(=O)c1cccc(NC(=O)COC(=O)[C@@H](NC(=O)OCc2ccccc2)C(C)C)c1	Cruzain noTriton 25µM, Cruzain Triton 16µM
Cc1ccc(-n2c(SCC(=O)Nc3ccc4c(c3)OCCO4)nc3c([nH]c4ccccc43)c2=O)cc1	Cruzain noTriton 25.1µM
CCOC(=O)c1c(C)n(-c2ccccc2)c2ccc(OC(=O)c3ccccc3)cc12	Cruzain noTriton inconclusive
Cc1ccc(SCc2nnc(NC(=O)c3ccccc3)s2)cc1	Cruzain noTriton 10µM
Cc1ccc(-n2c(C)cc(/C=c3/sc4nc5ccccc5n4c3=O)c2C)cc1	Cruzain noTriton 10µM
Cc1cccc(NC(=O)c2oc3ccccc3c2NC(=O)c2cc(=O)c3cc(Cl)ccc3o2)c1	none
N#C/C(=C\C=C\c1ccccc1[N+](=O)[O-])c1nc(-c2ccc3c(c2)OCO3)cs1	Cruzain noTriton 20µM
O=C(Nc1nc(-c2ccccn2)cs1)c1ccc(Br)s1	Cruzain noTriton inconclusive
COc1cc(/C=C2\SC(=S)N(Nc3ccccc3)C2=O)cc(OC)c1OC	none
O=C(Nc1ccc(-c2noc(-c3ccccc3F)n2)cc1)c1cccs1	Cruzain noTriton 20µM
Oc1cccc(NC(=S)Nc2ccc(SC(F)F)cc2)c1	none
CCCN(C(=O)Cn1cnc2sc(C)c(S(=O)(=O)N3CCN(c4ncccn4)CC3)c2c1=O)c1cccc(C)c1	none
CN(C)c1ccc(CNC(=O)c2ccc3c(c2)N(C)C(=O)C2CCCCN32)cc1 (configuration not stated)	none
CCCc1cc(=O)oc2c(CN3CCN(C)CC3)c(O)c(Cl)cc12	Cruzain noTriton inconclusive, Cruzain Triton 31.6µM
CCC(C)NC(=O)CSc1nc2n[nH]c(C)c2c(=N)n1-c1ccc(C)c(Cl)c1 (configuration not stated)	none
Cc1cc(C)nc(NC(=O)CSc2nc3cc(Cl)ccc3s2)n1	none
Cc1c(C(=O)Nc2ccc(F)cc2)oc2ccc(S(=O)(=O)N3CCCCCC3)cc12	Cruzain noTriton 32µM
CCc1nn(CC(=O)N2CCCCC2)c(=O)c2cc3sccc3n12	none
Cc1cccc2cc(C#N)c(SCC(=O)N3CCC(C)CC3)nc12	none
CCOc1ccc(/C=C2\SC(=S)N(Nc3ccccc3)C2=O)cc1OC	Cruzain noTriton inconclusive, Cruzain Triton 6.3µM
Cc1cc(=O)oc2c(CN3CCN(C)CC3)c(O)c(Cl)cc12	Cruzain noTriton inconclusive
S=C(Nc1ccccc1)Nc1ccc(OCc2ccccc2)cc1	Cruzain noTriton 12.6µM
CC(=O)c1c(N2CCN(Cc3ccccc3)CC2)[nH]c(-c2ccccc2)nc1=S	Cruzain noTriton 10µM
CCC(C)NC(=O)Cn1c(=O)n(CC2CCC(C(=O)NC)CC2)c(=O)c2sccc21 (configuration not stated)	none
CC(=O)c1c(N2CCCC2)[nH]c(-c2ccccc2)nc1=S	none
COc1ccccc1OCC(=O)NCCc1nc2ccccc2[nH]1	Cruzain noTriton 13µM, Cruzain Triton 16µM
Cc1cc(C)cc(NC(=O)C(=O)NCC(c2cccnc2)N2CCOCC2)c1 (configuration not stated)	none
COc1ccccc1/C=C/C(=O)c1ccc(Cl)cc1	none
Cc1ccc(CNC(=O)CN2C(=O)CC(c3ccc(C)c(C)c3)=Nc3ccccc32)cc1	none
CCCCCCC(=O)N(O)C1CC(=O)N(c2ccc(Br)cc2)C1=O (configuration not stated)	Cruzain noTriton 10µM
O=C(Nc1ccc(Cl)c(S(=O)(=O)Nc2ccccc2Cl)c1)c1cccs1	none
CC1CCc2nc(NC(=O)c3ccc(S(=O)(=O)N4CCCc5ccccc54)cc3)sc2C1 (configuration not stated)	Cruzain noTriton 7.94µM
CCOc1ccc(C(=O)NCCc2csc(-c3cccc(C)c3)n2)cc1	none
CC(=O)c1ccc(OCC(=O)c2cc(C)n(-c3ccc4c(c3)OCO4)c2C)cc1	none
C[C@@H](C(=O)Nc1ccc2ccccc2c1)[C@@H]1C[C@@]1(C)[C@@H](NC(=O)Oc1ccc(F)cc1)c1ccccc1	Cruzain noTriton 7.94µM
Cc1ccc2[nH]c(=O)c(CN(Cc3ccc4c(c3)OCO4)Cc3nnnn3Cc3ccco3)cc2c1	none
COc1ccc(C(=O)Nc2nc3c(s2)CCc2cc(OC)ccc2-3)cc1	none
O=c1c2[nH]c3ccc(F)cc3c2ncn1CCCN1CCOCC1	none
O=c1c(O)c(-c2ccccc2)oc2cc(O)cc(O)c12	none
COCCCNC(=O)c1c(NC(=O)c2nc(S(C)(=O)=O)ncc2Cl)sc2c1CCCC2	none
COc1ccccc1-c1nn(CCC(=O)Nc2ccc(C)cc2)c2nc(C)cc(C)c12	Cruzain noTriton inconclusive
N#C/C(=C\c1ccccc1[N+](=O)[O-])c1nc(C2CC2)cs1	none
O=C(Nc1ccccc1N1CCN(C(=O)c2ccccc2)CC1)c1cc2ccccc2o1	Cruzain noTriton 0.159µM
CCc1ccc(C(=O)c2cn(CC(=O)Nc3cc(C)ccc3C)c3nc(C)ccc3c2=O)cc1	none
CCCCC/C=C\C/C=C\CCCCCCCCCC(=O)NC(C)C(=O)O (configuration not stated)	none
Cc1ccc(C)c(NC(=O)CN2C(=O)c3cccc4cccc2c34)c1	none
NC(=O)CCCCC(N)=O	none
COc1ccc(S(=O)(=O)N2Cc3ccccc3CC2C(=O)Nc2ccc3c(c2)OCO3)cc1 (configuration not stated)	Cruzain noTriton 25.1µM
CCn1c2ccccc2c2cc(/C=N/n3c(C)nnc3C)ccc21	Cruzain noTriton inconclusive
CC1(C)Cc2c(C#N)c(SCC(=O)c3ccccc3)nc(N3CCOCC3)c2CO1	Cruzain noTriton inconclusive

Source: PubChem
